# According to the supplement of paper PMC6555819:
# Assays:
# Assay in all cases: PBM binding z-score (relative to random genomic background probes); higher = stronger binding; sequences stand for … in GC…GCGATTGACAGCGTAGAATGAAGG
# [1] = system: FXR:RXRa (NR concentration 270 nM, RXRa partner concentration 90 nM)
# In short: (§1)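 Ligand-free nuclear receptor dimers were applied to custom Agilent 4×180K protein-binding microarrays whose double-stranded probes carried direct-repeat seeds, single-nucleotide variants, half-site ablations and random human genomic background sequences in 34-nt variable regions. Incubation lasted 1 h. Binding z-scores were computed against the random background probes from regression-normalized fluorescence.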
# [2] = system: LXRa:RXRa (NR concentration 270 nM, RXRa partner concentration 90 nM)
# In short: as §1
# [3] = system: LXRa homodimer (NR concentration 270 nM)
# In short: as §1
# [4] = system: LXRb:RXRa (NR concentration 270 nM, RXRa partner concentration 90 nM)
# In short: as §1
# [5] = system: LXRb homodimer (NR concentration 270 nM)
# In short: as §1
# [6] = system: PPARa:RXRa (NR concentration 270 nM, RXRa partner concentration 90 nM)
# In short: as §1
# [7] = system: PPARg:RXRa (NR concentration 180 nM, RXRa partner concentration 90 nM)
# In short: as §1
# [8] = system: PPARg:RXRa 270nM:90nM, anti-RXR (NR concentration 270 nM, RXRa partner concentration 90 nM)
# In short: as §1
# [9] = system: PPARg:RXRa 30nM:10nM, anti-RXR (NR concentration 30 nM, RXRa partner concentration 10 nM)
# In short: as §1
# [10] = system: PPARg:RXRa 90nM:30nM, anti-RXR (NR concentration 90 nM, RXRa partner concentration 30 nM)
# In short: as §1
# [11] = system: PPARg:RXRa DBDmut IVT, anti-RXR (DBD mutation: RXRa K156A/R161A, NR concentration 270 nM, RXRa partner concentration 90 nM)
# In short: as §1
# [12] = system: PPARg:RXRa IVT, anti-PPARg (NR concentration 270 nM, RXRa partner concentration 90 nM)
# In short: as §1
# [13] = system: PPARg DBDmut:RXRa IVT, anti-PPARg (DBD mutation: PPARg1 K132A/R137A, NR concentration 270 nM, RXRa partner concentration 90 nM)
# In short: as §1
# [14] = system: PPARg DBDmut IVT, anti-PPARg (DBD mutation: PPARg1 K132A/R137A, NR concentration 270 nM)
# In short: as §1
# [15] = system: PPARg homodimer (NR concentration 180 nM)
# In short: as §1
# [16] = system: PXR:RXRa (NR concentration 270 nM, RXRa partner concentration 90 nM)
# In short: as §1
# [17] = system: PXR homodimer (NR concentration 270 nM)
# In short: as §1
# [18] = system: RARa:RXR (NR concentration 270 nM, RXRa partner concentration 90 nM)
# In short: as §1
# [19] = system: RARa homodimer (NR concentration 270 nM)
# In short: as §1
# [20] = system: RARb:RXRa (NR concentration 270 nM, RXRa partner concentration 90 nM)
# In short: as §1
sequence,measurement,setting,value
CCTAGCAGGCCAGGTTCACTCAAGCATTTCGCTT,PBM binding z-score,[1],0.117
same,PBM binding z-score,[2],0.554
same,PBM binding z-score,[3],-0.238
same,PBM binding z-score,[4],0.666
same,PBM binding z-score,[5],-0.142
same,PBM binding z-score,[6],0.874
same,PBM binding z-score,[7],-0.212
same,PBM binding z-score,[8],-0.0179
same,PBM binding z-score,[9],-0.854
same,PBM binding z-score,[10],-0.512
same,PBM binding z-score,[11],0.866
same,PBM binding z-score,[12],-0.316
same,PBM binding z-score,[13],-1.77
same,PBM binding z-score,[14],-0.982
same,PBM binding z-score,[15],-0.179
same,PBM binding z-score,[16],0.776
same,PBM binding z-score,[17],0.391
same,PBM binding z-score,[18],0.488
same,PBM binding z-score,[19],-0.298
same,PBM binding z-score,[20],0.579
TGTCAAAGCTCAAAGGTAACGTAAGTATCCACAC,PBM binding z-score,[1],0.08
same,PBM binding z-score,[2],-0.0986
same,PBM binding z-score,[3],-0.625
same,PBM binding z-score,[4],0.416
same,PBM binding z-score,[5],-0.838
same,PBM binding z-score,[6],1.04
same,PBM binding z-score,[7],1.25
same,PBM binding z-score,[8],1.81
same,PBM binding z-score,[9],0.686
same,PBM binding z-score,[10],1.43
same,PBM binding z-score,[11],-0.538
same,PBM binding z-score,[12],0.996
same,PBM binding z-score,[13],0.525
same,PBM binding z-score,[14],0.434
same,PBM binding z-score,[15],-0.0175
same,PBM binding z-score,[16],0.078
same,PBM binding z-score,[17],-0.43
same,PBM binding z-score,[18],0.683
same,PBM binding z-score,[19],-0.12
same,PBM binding z-score,[20],0.692
CCTCGGAGGTCAGAAGGTCAGAGCTGTCCGCTTT,PBM binding z-score,[1],5.84
same,PBM binding z-score,[2],4.89
same,PBM binding z-score,[3],1.19
same,PBM binding z-score,[4],3.83
same,PBM binding z-score,[5],0.259
same,PBM binding z-score,[6],4.92
same,PBM binding z-score,[7],3.38
same,PBM binding z-score,[8],5.24
same,PBM binding z-score,[9],1.27
same,PBM binding z-score,[10],3.92
same,PBM binding z-score,[11],2.53
same,PBM binding z-score,[12],3.5
same,PBM binding z-score,[13],-1.11
same,PBM binding z-score,[14],-1.86
same,PBM binding z-score,[15],5.71
same,PBM binding z-score,[16],4.71
same,PBM binding z-score,[17],0.603
same,PBM binding z-score,[18],6.73
same,PBM binding z-score,[19],0.835
same,PBM binding z-score,[20],5.16
ATATGCAGGTTATCGGGTCATTCAGTTTGCGCAT,PBM binding z-score,[1],3.37
same,PBM binding z-score,[2],3.44
same,PBM binding z-score,[3],1.57
same,PBM binding z-score,[4],3.03
same,PBM binding z-score,[5],0.832
same,PBM binding z-score,[6],4.13
same,PBM binding z-score,[7],4.45
same,PBM binding z-score,[8],4.25
same,PBM binding z-score,[9],1.56
same,PBM binding z-score,[10],3.42
same,PBM binding z-score,[11],4.84
same,PBM binding z-score,[12],5.2
same,PBM binding z-score,[13],2.48
same,PBM binding z-score,[14],0.956
same,PBM binding z-score,[15],2.06
same,PBM binding z-score,[16],3.99
same,PBM binding z-score,[17],7.38
same,PBM binding z-score,[18],4.1
same,PBM binding z-score,[19],0.986
same,PBM binding z-score,[20],2.51
TAGCATAGGTCATGCGGGCCAGTATAGTGTCGGC,PBM binding z-score,[1],5.29
same,PBM binding z-score,[2],5.13
same,PBM binding z-score,[3],0.874
same,PBM binding z-score,[4],3.33
same,PBM binding z-score,[5],-0.127
same,PBM binding z-score,[6],5.22
same,PBM binding z-score,[7],4.08
same,PBM binding z-score,[8],4.44
same,PBM binding z-score,[9],0.97
same,PBM binding z-score,[10],3.18
same,PBM binding z-score,[11],1
same,PBM binding z-score,[12],2.48
same,PBM binding z-score,[13],0.261
same,PBM binding z-score,[14],-0.165
same,PBM binding z-score,[15],1.08
same,PBM binding z-score,[16],2.83
same,PBM binding z-score,[17],0.0553
same,PBM binding z-score,[18],3.38
same,PBM binding z-score,[19],-0.53
same,PBM binding z-score,[20],4.13
